# Data taken from PubChem BioAssay (NCI).
# Compounds without any hit were thinned out: in the full panel of roughly 83,000, 20% have a hit.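 Testing used 96-well plates and a 48-hour single-concentration exposure. Example: -40 means 40% of the starting cells died.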 Active and inactive are the calls of the source. Rule for the calls: active = growth percent below 10; inactive = the rest.
# System: HCT-15 colon
# Assay: NCI-60 one-dose screen, 48 h (100 = growth as untreated, 0 = no growth, -100 = all killed)
# Settings: 10 µM unless noted
row,SMILES,growth
1,OC(c1ccccc1)(c1ccccc1)c1ccccc1-c1ccccc1,90.7% (inactive)
2,Clc1ccc(-c2nc(-c3c[nH]c4ncccc34)cs2)cc1,98.7% [100 µM] (inactive)
3,CC(=O)c1cc(-c2ccccc2N)n(-c2ccc3c(c2)OCO3)c1C,13.4% (inactive)
4,CC1O[C@@H]2C[C@@](O)([C@H]1O)n1c3ccccc3c3c4c(c5c6ccccc6n2c5c31)C(=O)NC4=O (stereo not given in full),62% (inactive)
5,COC(=O)/C(CCC=C(C)C)=C1\[C@@H](OC(C)=O)C[C@@]2(C)[C@H]1CC(=O)[C@H]1[C@@]3(C)CCC(N4CCCC4)[C@@H](C)[C@@H]3CC[C@@]12C (stereo not given in full),73.4% (inactive)
6,CN(C)c1ccc(/C=C2/C=C(c3ccccc3)OC2=O)cc1,91.7% (inactive)
7,COc1cc(-c2nc3occn3c2-c2ccnc(NCCCNS(=O)(=O)c3ccccc3)n2)ccc1F,37.5% (inactive)
8,O=C(Nc1ccccc1)c1sc(-c2ccccc2)cc1O,97.4% (inactive)
9,CCOC(=O)c1c2c(n3c1NCC3)-c1ccccc1C2=O,99.3% (inactive)
10,C/C(=N\Nc1nc(C)cs1)c1cc2ccccc2o1,98.8% (inactive)
11,CCOC(=O)C1=C(c2ccccc2)N=c2s/c(=C/c3ccc(Br)cc3)c(=O)n2C1c1ccc(O)cc1 (stereo not given),82.3% (inactive)
12,COc1ccc(C2CC(c3ccc(Nc4nc(Nc5ccc(F)cc5)nc(Nc5ccc(F)cc5)n4)cc3)=NN2C(C)=O)cc1 (stereo not given),94.4% (inactive)
13,c1ccc2cc(Cn3c[n+](Cc4ccc5ccccc5c4)c4ccccc43)ccc2c1,53.6% (inactive)
14,CN1CCN(c2ccc3c(c2)nc(NNC(=O)c2cnccn2)c2cccn23)CC1,23.9% (inactive)
15,Cc1cc(C)c(-c2c(O)c(Br)c(-c3c(C)cc(C)c(Br)c3C)c(O)c2Br)c(C)c1Br,10.2% (inactive)
16,CCCCCCCCCCCCCCCCCCOc1ccccc1CC(=O)NCC[N+]1(C)CCOCC1,91.1% (inactive)
17,O=C(/C=C/c1cccc(Cl)c1)c1cccc(OCCCCOc2cccc(C(=O)/C=C/c3cccc(Cl)c3)c2)c1,83.6% (inactive)
18,Cc1ccc(-c2nc(C#N)c(S(=O)(=O)NCCO)o2)cc1,41.8% (inactive)
19,NC(=O)c1ccc(NC(=O)c2oc3ccccc3c2-c2cnn(-c3ccccc3)c2)cc1,43.2% [50 µM] (inactive)
20,O=C(CBr)CN1C(=O)c2ccccc2C1=O,110% (inactive)

row,SMILES,growth
1,CCN(CC)c1ccc(/C=C\c2cc(C)c3cc(C)ccc3n2)cc1,21.1% (inactive)
2,C=CCN=C(N)SCCCCCCSC(N)=NCC=C,96.4% (inactive)
3,Clc1nn2c(Cn3cnc4c(NCc5ccccc5)ncnc43)nnc2c2ccccc12,25.8% (inactive)
4,CCOC(=O)c1ccc2c(c1)c1c(C)c3ccncc3c(C)c1n2C,0.188% (active)
5,CCCCCCCCn1ccc2cc(NC(=O)Cn3cc(CN4CCCCCC4)nn3)ccc21,-65.9% (active)
6,N#CC(C#N)N=Nc1ccc(Cl)cc1Cl,85% (inactive)
7,Brc1ccc(-c2cnc3nonc3n2)cc1,54.8% (inactive)
8,COc1cccc(C(=O)OCC(O)C(=O)NC23CC4CC(CC(C4)C2)C3)c1 (stereo not given),96.9% (inactive)
9,O=C(Nc1cccc(NC(=O)C2CCCCC2)c1)c1ccccn1,100% (inactive)
10,Cc1cc(C)cc(Nc2ccc([N+](=O)[O-])c(NCCN3CCOCC3)n2)c1,11.5% (inactive)
11,O=C(Nc1cccnc1Nc1ccc(Cl)cc1)c1cn(Cc2ccc(F)cc2)nn1,95.4% (inactive)
12,Cn1c(=O)c2c(c3ccccc31)OC(N)=C(C#N)C21C(=O)c2ccccc2C1=O,96.1% (inactive)
13,COc1cccc(/C=C2\COc3ccc(O)cc3C2=O)c1,40.6% (inactive)
14,CCc1cccc(Sc2cc(C(=O)N3Cc4ccc(OCCN(C)C)cc4C3)ccc2O)c1,30.7% (inactive)
15,C=C(CN1CC=CCC1)[C@@H]1CC[C@]2(CO)CC[C@]3(C)[C@H](CC[C@@H]4[C@@]5(C)CC[C@H](O)C(C)(C)[C@@H]5CC[C@]43C)[C@@H]12,92.2% (inactive)
16,COc1ccc(/C(C)=C(\c2ccc(Cl)cc2)c2ccc(OCCN3CCCC3)cc2)cc1,7.96% (active)
17,CC/C(Cc1ccccc1)=C(\c1ccc(OCCN2CCCCCC2)cc1)c1ccc(OC(=O)NCc2ccccc2)cc1,9.25% (active)
18,N=c1sc(Cc2cc(Cl)ccc2Cl)cn1CC(=O)c1ccccc1,23.5% (inactive)
19,Cc1cc(C(=O)Nc2cc(Nc3ncccc3-c3ncnc4nc[nH]c34)ccc2F)cc(C(F)(F)F)c1,60.1% (inactive)
20,C[C@@H]1O[C@@H](O[C@@H]2C[C@H](c3ccc4c(c3O)C(=O)C3=C(C4=O)[C@@]4(O)C(=O)C[C@](C)(O)C[C@@]4(O)C=C3)O[C@H](C)[C@H]2O)C[C@H](O)[C@@H]1O,98.9% (inactive)
